The record followed here is PubChem BioAssay AID1259422 (The Scripps Research Institute Molecular Screening Center, 2018).

Values joined by “and” are separate entries in the source; they are usually repeats but may differ in a detail not shown here. Equal values may be shown once. About 9,300 (1.5%) of roughly 640,000 compounds were called active. What follows is part of a selection rich in actives, with near analogues and random picks from the rest. Unmarked numbers belong to inactive results. No stated cut-off is given here; in the data, active means inhibition above about 32%; inactive means the rest.

The assay can be described thus: TEAD-YAP interaction inhibition, primary screen, TEAD-YAP interaction inhibitor project, luminescence, HEK-TIYL cells (AID 1259422).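 Further: 0% = median of test compound wells and 100% = reference inhibitor wells.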 The following applies: TEAD-Gal4/YAP UAS-luciferase luminescence, at 9.12 µM, stronger effect = higher value.
For `COc1ccc(C(=O)C[n+]2ccc(N)c(C)c2C)cc1`, the inhibition (commonly the relative decrease from the control value, in per cent) was 33% (active). As for `Cc1ccc(OCC(=O)Nc2ccc(-c3nc4cc(C(C)C)ccc4o3)cc2)cc1`, the inhibition is 20.8%. In the case of `O=C1NC(=S)S/C1=C/c1ccc(-c2ccc3c(c2)COC3=O)o1`, the inhibition is -7.22%.

Turning to `CCC(=O)C1=C(c2ccc(Cl)cc2)N(C(=O)CC)n2cnnc2S1`, the inhibition is 15.1%. As for `CCOc1ccc(Nc2nc(Nc3ccc(C(C)=O)cc3)nc(C)c2[N+](=O)[O-])cc1`, the inhibition is 6.26%. Consider `Cc1c(C2=N/C(=C/c3cccc(Cl)c3Cl)C(=O)O2)cccc1[N+](=O)[O-]`, for which the inhibition is -5.1%. In the case of `COc1ccc(-c2nc(NCCOc3ccccc3)nc(OC)n2)cc1`, the inhibition is -21.8%. Take `Oc1ccc(/C=N/Nc2ncc(F)c(N3CCOCC3)n2)c(O)c1`: the inhibition is 58.7% (active). For `O=C(N/N=C/c1ccc(O)cc1)c1ccc(N2Cc3ccccc3C2)cc1`, the inhibition is -17%.

Take `O=C(NC(=O)c1ccccn1)NC(c1ccccc1)c1ccccc1`: the inhibition was -3.05%. With `CCOc1ccc(/C=N/Nc2ncnc3nc[nH]c23)cc1`, the inhibition is 81.1% (active).

In the case of `COC(=O)C1=C(C)NC2=C(C(=O)CC(c3ccccc3)C2)C1c1ccc(C)cc1` (configuration not stated), the inhibition was 2.81%. Take `O=C(Cc1cc(=O)[nH]c(=O)[nH]1)NCCCc1ccccc1`: the inhibition was -5.86%.

`CCNC(=O)CCc1nc(-c2cccc(C)c2)no1`: the inhibition was -13.2%.

On to `CCCCNC(=O)NNC(=O)CSc1nc2ccccc2s1`, for which the inhibition is 9.84%. Regarding `CCc1ccc2c(c1)NC(=O)C2(CC)c1ccc2c(c1)OCO2` (configuration not stated), the inhibition was -7.41%. On to `O=C1c2ccccc2C(=O)N1CCC(=O)N1c2ccccc2Sc2ccccc21`, for which the inhibition is -5.51%. As for `COc1ccc(-c2cn3c4ccccc4n(CCN4CCOCC4)c3n2)cc1`, the figure is -4.68%; as for `COc1ccc(S(=O)(=O)Nc2ccc3oc(C)c(C(C)=O)c3c2)cc1`, 54.7% (active); as for `CCOc1ccccc1OCC(=O)Nc1ccc(C(=O)O)cc1`, 4.66%. As for `O=C(Nc1cccc2c1C(=O)c1ccccc1C2=O)c1ccc(F)cc1`, the figure is -2.6%; as for `Cn1ncc([N+](=O)[O-])c1C(=O)Nc1ccc2nc(NC(=O)C3CCCCC3)sc2c1`, 66.2% (active); as for `CCOc1ccc(C2N(c3cccc(Cl)c3)C(=O)C3CCCN32)cc1OC` (configuration not stated), 0.7%. With `CC1=C(C(=O)OCC2CCCO2)C(c2cccs2)C2=C(CC(c3cccs3)CC2=O)N1` (configuration not stated) the figure was 9.36%. For `Cc1ccc2nc(-c3ccc(NC(=O)CCl)cc3)sc2c1`, the inhibition is 32% (active). On to `CC(=O)N(C1=C(N2CCOCC2)C(=O)c2ccccc2C1=O)C1CCCCC1`, for which the inhibition was 13.4%.

As for `CC(=O)Nc1ccc(CN2CCOCC2)cc1`, the inhibition is -2.53%. As for `COc1ccc(/C=C2/SC(=O)N(CCCC(=O)Nc3ccc(C(=O)O)cc3)C2=O)cc1`, the inhibition was 80.5% (active). As for `CC(=O)Nc1ccc2nc(NC(=O)c3ccc(S(=O)(=O)N4CCCCC4)cc3)sc2c1`, the figure is 1.92%. Consider `CC1CCN(c2cc(NCC(=O)O)c3c4c(onc24)-c2ccccc2C3=O)CC1`, for which the inhibition was 64% (active). With `COc1cc(NC(=O)c2sc3ncn(Cc4ccccc4Cl)c(=O)c3c2C)cc(OC)c1OC` the figure was 0.99%; with `CCCCCCCN1C(=O)c2c(Cl)c(Cl)c(Cl)c(Cl)c2C1=O`, 5.39%; with `Cc1ccc(-c2nc3ccccc3s2)cc1NC(=O)c1sc2ccccc2c1Cl`, -13.1%. Consider `COc1ccc(CC2(CCC(=O)NCc3nc(C)cs3)CCC(=O)N2)c2ccccc12` (configuration not stated), for which the inhibition is -13.4%. Regarding `CC(=O)N1CCc2cc(S(=O)(=O)NCCC(=O)O)ccc21`, the inhibition is 0.75%. For `Cc1ccc(C(=O)N/N=C\c2ccc(-c3cccc(C(=O)O)c3)o2)cn1`, the inhibition is -9%. As for `CC(C)CC(C(=O)N1CCOCCN(C(=O)C(CC(C)C)N2C(=O)c3ccccc3C2=O)CCOCC1)N1C(=O)c2ccccc2C1=O` (configuration not stated), the figure is -2.73%; as for `O=c1c2c(nc3n1CCCCC3)sc1c(O)cccc12`, 92.2% (active); as for `Cc1occc1C(=O)Nc1cccc(O)c1`, 37.5% (active). On to `C=CCNC(=O)C1CCCN1S(=O)(=O)c1ccc(Cl)cc1` (configuration not stated), for which the inhibition was 57.2% (active). Turning to `Nc1c(C(=O)c2ccccc2)sc2nc3c(cc12)CCCCC3`, the inhibition is 72.9% (active).

Take `COc1ccc(C(=O)Nc2cc(C)nn2-c2nc3ccccc3[nH]2)cc1[N+](=O)[O-]`: the inhibition was 10.1%. For the compound `NS(=O)(=O)c1ccc(CCNC(=S)Nc2ccccc2F)cc1`, the inhibition is 0.39%. With `Cc1ccc(NC(=O)c2ccccc2Br)cc1C` the figure was -49%.

Turning to `CCN1CCN(c2cc(Nc3cc(OC)c(OC)c(OC)c3)c3c4c(onc24)-c2ccccc2C3=O)CC1`, the inhibition was 5.58%.

As to `CCOC(=O)C1=CN(Cc2ccc(F)cc2)C=C(C(=O)OCC)C1c1cccc(OCc2ccccc2)c1`, the inhibition was 10.8%. As for `CCCCCNC(=O)c1cc(C)nc2ccccc12`, the figure is 2.15%; as for `O=C(NCCc1ccccc1)c1ccc(C(=O)c2ccccc2)o1`, -31.4%. In the case of `COC(=O)CNc1nc(Cl)nc(Nc2ccc(I)cc2C)n1`, the inhibition is -1.03%. As for `Cc1cc2c(cc1C)NC(CC(=O)Nc1cccc([N+](=O)[O-])c1)C(=O)N2` (configuration not stated), the inhibition is -4.87%. With `O=C(Nc1ccc(F)c(F)c1)c1ccc(N2CC3CC(C2)c2cccc(=O)n2C3)c(NC(=O)c2cccc(C(F)(F)F)c2)c1` (configuration not stated), the inhibition was -14.9%. On to `CCOc1ccccc1NS(=O)(=O)c1ccc2c(c1)NC(=O)C(C)C(=O)N2` (configuration not stated), for which the inhibition was -5.49%.

As to `COc1cc2cc(C)c3nnc(SCC(=O)NC(C)(C)C)n3c2cc1OC`, the inhibition was -7.33%. As for `O=[N+]([O-])/C=C/c1ccc2c(ccn2Cc2ccccc2)c1`, the figure is 33.9% (active); as for `CC(=O)c1c(C)[nH]c(C(=O)N2CCN(c3ccc(Cl)cc3)CC2)c1C`, 12.3%. Consider `CC(=O)NC(NC(C)=O)c1cccnc1`, for which the inhibition was -0.95%.

In the case of `O=C(Oc1ccc2c(c1)C(=O)c1cc(OC(=O)c3cccnc3)ccc1-2)c1cccnc1`, the inhibition is -14.7%. For `Cc1ccc(CCNC(=O)CCCNS(=O)(=O)c2ccc3c(c2)CCC(=O)N3)cc1`, the inhibition was 1.68%. `O=C(Nc1cccc(O)c1)c1cccnc1`: the inhibition is 24.2%.

With `CCOc1ccc(C2C(C#N)=C(N)N(c3cccc(C)c3)C3=C2C(=O)CC(C)(C)C3)cc1` (configuration not stated), the inhibition was 56.6% (active).

For the compound `COc1ccc(CC(=O)Nc2ccc(-c3cn4c(C)csc4n3)cc2)cc1`, the inhibition is -12.5%. As for `COc1ccc(Cl)cc1NC(=O)c1cnc(N2CCN(c3ncccn3)CC2)c2ccccc12`, the figure is 12.9%; as for `Cc1nc2ccccc2n1CC(O)COc1ccc(N)cc1` (configuration not stated), 10.8%; as for `CC(=O)Nc1ccc(Nc2cc(C)nc(-n3nc(C)cc3C)n2)cc1`, 36% (active). Take `COc1ccc(CNc2c(-c3ccccc3O)nc3cnccn23)cc1`: the inhibition was 67.4% (active). Take `Cc1sc2ncn(CC(=O)NCCCC(=O)NCCC3=CCCCC3)c(=O)c2c1C`: the inhibition is 6.71%. `O=c1oc2ccccc2cc1-c1ccc(Cl)cc1`: the inhibition is -27%.

With `COc1ccc(-c2cc(NC3CC3)nc(N)n2)cn1`, the inhibition was -43.5%.

As to `CCOc1ccccc1C(=O)NCc1ccc2c(c1)cc(C)n2C`, the inhibition is 51.1% (active). Consider `COC(=O)C1CCN(C(=O)c2ccc(Cl)c([N+](=O)[O-])c2)CC1`, for which the inhibition is 1.51%. Take `NC(=O)c1ccc(C(=O)N2CCC3(CC2)NC(=O)c2ccccc2O3)c(F)c1`: the inhibition was 9.77%. Regarding `CNC(=O)c1ccccc1Nc1nc(Nc2ccc(-n3cnc(-c4ccc(C)nc4)n3)cc2)ncc1Cl`, the inhibition is 8.52%. Regarding `COc1c(C)c2c(c(O)c1C/C=C(\C)CCC(=O)O)C(=O)OC2`, the inhibition was 39.5% (active) and 67.1% (active).

For the compound `Cc1cc(N2CCCCC2)nc(NCCNC(=O)C2CCCO2)n1` (configuration not stated), the inhibition is 42.3% (active). As for `COc1ccccc1NC(=O)N1CCC2(CC1)OCc1cc(SC)cc(C)c1O2`, the figure is 1.69%. Consider `COc1ccc(Cl)cc1Nc1c(-c2ccc3c(c2)OCC(=O)N3)c(=O)c1=O`, for which the inhibition was 2.85%. As to `Nc1c(C(=O)O)cnn1-c1ccccc1`, the inhibition was 35.4% (active). As for `CCC(/C=C1\Sc2ccc(-c3ccccc3)cc2N1CC)=C\c1sc2ccc3ccccc3c2[n+]1CC`, the figure is 21.8%; as for `CC1CCCC(NC(=O)CCCn2nnc3ccccc3c2=O)C1C` (configuration not stated), -2.4%. As for `CCN1CCCC1CNC(=O)CSCc1nc(-c2ccccc2F)oc1C` (configuration not stated), the inhibition is -9.37%. Consider `N#Cc1ccc(C(=O)Nc2ccc(Cc3ccncc3)cc2)c(F)c1`, for which the inhibition is 55.3% (active). As for `CCc1ccc(N/C(SCc2cccc([N+](=O)[O-])c2)=C(/C#N)C(=O)NCc2ccco2)cc1`, the figure is -0.35%; as for `O=C(Cn1cnc2ccc(Br)cc2c1=O)OC1CCCCC1`, -11.3%. Turning to `O=C(NC1CC1)c1cccc(N2CCc3ccccc3C2)n1`, the inhibition is -13.8%.

`COc1ccc(C2CC(=O)NC3=C2C(=O)CC(c2ccccc2Cl)C3)cc1` (configuration not stated): the inhibition is 6.64%. For the compound `CC(=O)N(Cc1cccnc1)Cc1cc2cc(C)c(C)cc2nc1Cl`, the inhibition is 6.62%. Turning to `CNC(=O)c1ccccc1Nc1ccnc(Nc2ccc(N3CCOCC3)cc2)c1`, the inhibition is 8.21%. Turning to `C=CCOC(=O)c1[nH]c2c(c1C)C(=O)CC(c1ccccc1)C2` (configuration not stated), the inhibition is 42.7% (active). For the compound `COc1ccc(C(=O)Nc2c3c(nn2-c2ccc(F)cc2)CS(=O)C3)c(OC)c1` (configuration not stated), the inhibition is 0.99%. For the compound `O=C(NCC1CCCO1)c1ncoc1-c1cccc(Cl)c1` (configuration not stated), the inhibition was -34.8%. For `Cc1ccc(NC(=O)c2cc(S(=O)(=O)N3CCC(C)CC3)ccc2F)cc1F`, the inhibition was -4.47%. In the case of `NC(=O)c1ccc(N=Cc2cccc(O)c2O)cc1`, the inhibition was -12.1%.

As to `O=C1Nc2cc(C(=O)N3CCN(c4ccccn4)CC3)ccc2Nc2ccccc21`, the inhibition is 11.1%. Regarding `COc1ccc2[nH]c(=O)c(CN(CCCO)Cc3nnnn3CC3CCCO3)cc2c1` (configuration not stated), the inhibition was 5.17%. As for `O=C(c1cc(-c2ccccc2Cl)on1)N1CCCCC1`, the figure is 0.6%; as for `CCOC(=O)c1ccc(S(=O)(=O)NNC(=O)CCN2C(C)CCCC2C)cc1` (configuration not stated), 4.62%. Consider `Cc1ccc(S(=O)(=O)Nc2ccc3oc(C)c(C(=O)NN)c3c2)cc1`, for which the inhibition was 10.1%.
